Among the data in PubChem BioAssay (NCI) are growth values, retold here.

This is part of a sample that, as a whole, favours compounds with a hit. Of some 83,000 tested, about 20% had one in any assay.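 Single-concentration screen, 48 h exposure, 96-well plates. Endpoint: percent growth. Below 10 = active.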 Values without a mark were called inactive. The source made the active and inactive calls.

The experiment deals with SNB-19 CNS. The experiment in a line: NCI-60 one-dose screen, 48 h (100 = growth as untreated, 0 = no growth, -100 = all killed). As to conditions: 10 µM unless noted.
As for `COC(=O)[C@@H](C)C[C@H](Cc1ccccc1)NC(=O)c1nc([C@@H](C[C@H](C(C)C)N(C)C(=O)[C@@H](NC(=O)[C@H]2CCCN2C)C(C)C)OC(C)=O)sc1C`, the growth is 42%.
On to `CCCCCSC1C2C(=O)C(Br)=CC13CCNc1c(O)c4c5c(c13)=[N+]2CCC=5C=N4` (stereo not given), for which the growth is -65.5% (active).
For the molecule `CC1=C(CCCOC(=O)CN)C2=C(C)C3(CC3)[C@@](C)(O)C(=O)C2=C1`, the growth was 91.2%.
For the molecule `COC(=O)CC[C@H](Cc1ccccc1)NC(=O)c1csc([C@@H](C[C@H](C(C)C)N(C)C(=O)[C@@H](NC(=O)[C@H]2CCCCN2C)C(C)C)OC(C)=O)n1`, the growth is 44.2%.
Regarding `COC(=O)CC12CC(NC(=O)c3csc([C@@H](C[C@H](C(C)C)N(C)C(=O)[C@@H](NC(=O)[C@H]4CCCCN4C)C(C)C)OC(C)=O)n3)(C1)C2`, the growth is 37.8%.
With `O=C1CNC(c2ccccc2)c2cc(Cl)ccc2N1` (stereo not given), the growth was 96.6%.
To `CC1(C)N=C(N)N=C(N)N1c1cccc(CCCCc2ccc(Cl)c(S(=O)(=O)F)c2)c1` belongs 45.9%.
On to `CC(=O)O[C@H](C[C@H](C(C)C)N(C)C(=O)[C@@H](NC(=O)[C@H]1CCCCN1C)C(C)C)c1nc(C(=O)N[C@@H](Cc2ccccc2)C[C@H](C)C(=O)O)c(C(C)C)s1`, for which the growth is 27.6%.
Consider `COC(=O)[C@@H](C)C[C@H](Cc1ccccc1)NC(=O)c1csc(CC[C@H](C(C)C)N(C)C(=O)[C@@H](NC(=O)[C@H]2CCCCN2C)C(C)C)n1`, for which the growth is 35.4%.
Turning to `CCOP(=O)(NC[C@H]1O[C@](O)(CO)[C@@H](O)[C@@H]1O)OCC`, the growth is 97%.
